Data reported in PubChem BioAssay (Tox21).
Inconclusive results are not listed. A number with no mark means an inactive call. Calls of active or inactive are those of the source. The call rests on the fitted dose curve; in most records, active means well fitted cell-killing curve with a large enough effect in the repeat runs; inconclusive means weak or mixed curves, or effect the other way; inactive means flat fitted curve, though single readings scatter.

Experiment: qHTS RealTime-Glo MT Cell Viability Assay in HEK293 cells - 0 hour (AID 1224880); further: nearly all actives have a fitted effect of over 45% in size; on activity change, negative = cytotoxicity: top concentration of the series differs between compounds
Settings: RealTime-Glo luminescence; series mostly up to 76.8 µM; activity change, negative = cytotoxicity: at the top concentration
From the text: U.S. Tox21 Program National Center for Advancing Translational Sciences [NCATS] NIH Chemical Genomics Center [NCGC] U.S. Environmental Protection Agency [EPA] National Institutes of Environmental Health Sciences [NIEHS] National Toxicology Program [NTP] U.S. Food and Drug Administration [FDA] Tox21 Assay Overview: Measure of cell viability is critical in the cell-base assay. Analysis of cell viability is necessary for the characterization of cell responses to cytotoxic drugs and environmental stress. A RealTime-Glo MT Cell Viability Assay to monitor cell viability in real time of continues cell culture during 40 hours of compound treatment was used to screen Tox21 10K library compounds in Hek293 cells. The RealTime-Glo MT Cell Viability Assay is a nonlytic, homogeneous, bioluminescent method to measure cell viability in real time using a simple, plate-based method. The assay involves adding NanoLuc luciferase and a cell-permeant prosubstrate to cells in culture. Viable cells reduce the proprietary prosubstrate to generate a substrate for NanoLuc luciferase. This substrate diffuses from cells into the surrounding culture medium, where it is rapidly used by the NanoLuc Enzyme to produce a luminescent signal. The signal correlates with the number of viable cells, making the assay well suited for cytotoxicity studies.
Tox21 Assay Protocol Summary: The mixture of Hek293 cell suspension and reagents were dispensed at 600cells/6 ul/well in 1536-well tissue culture treated black solid bottom plates using a Multidrop dispenser. After the assay plates were incubated at a 37 C/5% CO2 incubator for 5 hours, 23 nL of compounds dissolved in DMSO, positive and negative controls was transferred to the assay plate by a pintool work station. The plates were incubated at 37 C for 40 hours. The luminescence intensity were measured at 0h, 8h, 16h, 24h, 32h and 40h time points using ViewLux plate reader during compound treatment.
On the % scale 0 is the no-effect control and ±100 the full control effect; potency means the concentration at half of the fitted maximal effect.

Structure (SMILES)	activity change, negative = cytotoxicity	Potency
O=[N+]([O-])c1ccc(NCCO)c(OCCO)c1	-2.83%	
CCCCCCCCCCCCCCOS(=O)(=O)O	-1.8%	
CCCCC1=NC2(CCCC2)C(=O)N1Cc1ccc(-c2ccccc2-c2nn[nH]n2)cc1	-15.4% [at 35.3 µM]	
NS(=O)(=O)c1ccc(N2CCCCS2(=O)=O)cc1	-2.93% [at 35.3 µM]	
NC(N)=NCCC[C@H](N)C(=O)O	14% [at 6.97 µM]	
OC[C@H]1O[C@@H](OCCc2ccc(O)cc2)[C@H](O)[C@@H](O)[C@@H]1O	-3.27% [at 35.3 µM]	
COc1ccc(-c2nc3ccc(C4=NNC(=O)CC4C)cc3[nH]2)cc1 (stereo not given)	-20.9% [at 35.3 µM]	
COc1cc(Cl)ccc1Oc1ccc(Cl)cc1Cl	7.82%	
CC(=O)[O][Al]	13.6%	
CCCCNc1ccc(C(=O)OCCOCCOCCOCCOCCOCCOCCOCCOCCOC)cc1	-8.45% [at 35.3 µM]	
CCOC(=O)C1=C[C@]2(CC)CCCN3CCc4c(n1c1ccccc41)[C@@H]32	16% [at 35.3 µM]	
C[C@H](CCC(=O)O)[C@H]1CC[C@H]2[C@@H]3CC[C@@H]4C[C@H](O)CC[C@]4(C)[C@H]3C[C@H](O)[C@]12C	-20.8%	
CC(C)(C)OCC1CO1 (stereo not given)	10.3%	
Nc1cccc(S(=O)(=O)c2cccc(N)c2)c1	-1.72%	
C#CCN(C)CCCOc1ccc(Cl)cc1Cl	-0.594% [at 35.3 µM]	
C[C@@H]1C[C@H]2[C@@H]3CCC4=CC(=O)C=C[C@]4(C)[C@@]3(F)[C@@H](O)C[C@]2(C)[C@@]1(O)C(=O)COC(=O)c1ccncc1		3.01 µM (active)
NCC(=O)CCC(=O)O	14.5% [at 35.3 µM]	
CCC(C)O (stereo not given)	7.77%	
COc1cc2nc(N3CCN(C(=O)C4COc5ccccc5O4)CC3)nc(N)c2cc1OC (stereo not given)		19 µM (active)
CN(C)CCOC(c1ccccc1)c1ccc(Br)cc1 (stereo not given)	27.6% [at 35.3 µM]	

Structure (SMILES)	activity change, negative = cytotoxicity	Potency
CN(C)c1ccc(C(c2ccccc2)c2ccc(N(C)C)cc2)cc1	-0.374%	
NCC(=O)O	-1.51% [at 15.8 µM]	
CCCCCCCCCOS(=O)(=O)O	-4.58%	
COCCCN1CCC(NC(=O)c2cc(Cl)c(N)c3c2OCC3)CC1	0.678% [at 35.3 µM]	
O=C1OC(=O)C2C3C=CC(C3)C12 (stereo not given)	-1.19%	
CCCCCCCCCCO[C@@H]1O[C@H](CO)[C@@H](O)[C@H](O)[C@H]1O	29.1%	
COc1cccc(N(C)C(=S)Oc2ccc3c(c2)CCCC3)n1	-4.62% [at 35.3 µM]	
CC(C)(C)Cl	-1.79%	
O=S(=O)(Oc1ccc(Cl)cc1)c1ccccc1	-2.71%	
CC[N+](C)(CC)CCOC(=O)C(O)(c1ccccc1)C1CCCCC1 (stereo not given)	6.28% [at 35.3 µM]	
O=C(O)c1nc(Cl)c(Cl)c(Cl)c1Cl	-4.48%	
CC(C)(CO)[N+](=O)[O-]	6.65%	
COCC(C)OC(C)=O (stereo not given)	1.25%	
CCCCCCCCCc1ccc(OCCOCCO)cc1	3.03% [at 35.3 µM]	
CN(C)CCN(Cc1ccccc1)c1ccccn1	1.43% [at 35.3 µM]	
O=C(Cl)c1cc(C(=O)Cl)cc(C(=O)Cl)c1	-3.71%	
CN(Cc1ccc(C(C)(C)C)cc1)Cc1cccc2ccccc12	-7.62% [at 35.3 µM]	
C=CC(=O)OCCOc1ccccc1	16.7%	
Cc1ncc(CO)c(C=O)c1O	2.27% [at 35.3 µM]	
Cc1cc(N)c2cc(NC(=O)Nc3ccc4nc(C)cc(N)c4c3)ccc2n1	-11.2% [at 35.3 µM]	
